Several values for one entry are separate records, joined by “and”; a condition that tells them apart may be missing. Identical values can stand only once. Counter-ions that a name gives are not always drawn. ± gives the standard deviation of the averaged measurements. In all, about 2,600 compounds were measured (“total cell number (DAPI+ nuclei) relative to DMSO vehicle control”: median about -1.4, lowest 2% from about -23 on). For the sample, the lowest values were picked, then their nearest neighbours and some compounds at random.
What follows are molecules tested on jimpy (Plp1 jimpy) mouse iPSC-derived oligodendrocyte progenitor cells (assay: total cell number (DAPI+ nuclei) relative to DMSO vehicle control (SDs above negative control mean); higher = more surviving cells). Conditions: 10 µM; 3 days.

Point of comparison: c1cnc2cc3c(cc2n1)[C@@H]1CNC[C@H]3C1 [Varenicline tartrate], total cell number -2.7. Against it:
- C[N+](C)(C)CC(O)CC(=O)[O-] (racemic) [DL-Carnitine HCl] — higher, 2.24
- CC(=O)C(C)=O [2,3-Butanedione] — higher, -1.17
- CC[C@H]1OC(=O)C[C@@H](O)[C@H](C)[C@@H](O[C@@H]2O[C@H](C)[C@@H](O)[C@H](N(C)C)[C@H]2O)[C@@H](CCN2C[C@H](C)C[C@H](C)C2)C[C@@H](C)C(=O)/C=C/C(C)=C/[C@@H]1CO[C@@H]1O[C@H](C)[C@@H](O)[C@@H](OC)[C@H]1OC [Tilmicosin] — lower, -3.95
- Cc1cc(C)c(/C=C2\C(=O)Nc3ccccc32)[nH]1 — lower, -3.96
- COC1=CC(c2cc3ccccc3[nH]2)=N/C1=C\c1[nH]c(C)cc1C [Obatoclax Mesylate (GX15-070)] — lower, -27.6
- Cc1cc(C)c(/C=C2\C(=O)Nc3ccccc32)[nH]1 [Semaxanib (SU5416)] — higher, -1.49
- C[C@H](NC(=O)Cc1cc(F)cc(F)c1)C(=O)N[C@@H]1C(=O)N(C)c2ccccc2-c2ccccc21 — lower, -6.63
- NS(=O)(=O)c1nn2cc(-c3ccccc3)nc2s1 — lower, -5.78
- CCCCCCCC/C=C\CCCCCCCC(=O)NCc1ccc(O)c(OC)c1 [Olvanil] — lower, -4.4
- Cc1cc(Nc2cc(N3CCN(C)CC3)nc(Sc3ccc(NC(=O)C4CC4)cc3)n2)n[nH]1 [VX-680 (Tozasertib, MK-0457)] — lower, -24
- Cc1cc(Nc2cc(N3CCN(C)CC3)nc(/C=C/c3ccccc3)n2)n[nH]1 — lower, -26.3
- O=C(Nc1ccc2[nH]ncc2c1)C1CCC1 [Rhodblock 6] — higher, -2.58
- Fc1ccc(C(OCCCc2cnc[nH]2)c2ccc(F)cc2)cc1 — higher, -1.91
- CC(C)NCC(O)c1ccc(NS(C)(=O)=O)cc1 (racemic) [(±)-Sotalol hydrochloride] — higher, -1.64
- COCCNC(=O)COc1ccc(OCCNC[C@H](O)COc2ccccc2)cc1 [ZD 7114 hydrochloride] — higher, -0.987
- CCCC(=O)O[C@]1(C(=O)COC(C)=O)CC[C@H]2[C@@H]3C[C@H](F)C4=CC(=O)C=C[C@]4(C)[C@@]3(F)[C@@H](O)C[C@@]21C [Difluprednate] — higher, 4.34
- COc1cc(N2CCN(C)CC2)ccc1Nc1nccc(-c2cn(C)c3cnccc23)n1 — lower, -15.9
- O=C(O)Cc1ccc(O)c(O)c1 [3,4-Dihydroxyphenylacetic acid] — higher, -1.97
- Nc1nc(Cl)nc2c1ncn2[C@H]1C[C@H](O)[C@@H](CO)O1 [Cladribine] — lower, -22.8
- Nc1nc(Cl)nc2c1ncn2[C@@H]1O[C@H](CO)[C@@H](O)[C@@H]1F [Clofarabine] — lower, -21.2
- Nc1nc(Cl)nc2c1ncn2[C@@H]1O[C@H](CO)[C@@H](O)[C@H]1O [2-Chloroadenosine] — lower, -3.18
- c1cnc2cc3c(cc2n1)[C@@H]1CNC[C@H]3C1 [Varenicline Tartrate] — higher, 1.55
- O=C(O)C1(C(=O)O)CCC1.[NH2-].[NH2-].[Pt+2] [Carboplatin] — lower, -4.56 ± 1.4
- CSc1nc(N)c2ncn([C@@H]3O[C@H](COP(=O)(O)OP(=O)(O)OP(=O)(O)O)[C@H](O)C3O)c2n1 (stereo not given in full) [2-Methylthioadenosine triphosphate tetrasodium] — higher, 1.81
- Nc1ncnc2c1c(-c1cccc(OCc3ccccc3)c1)cn2C1CC(CN2CCCC2)C1 (stereo not given) — lower, -25.8
- Nc1ncnc2c1c(-c1ccc(Oc3ccccc3)cc1)cn2C1CCCC1 — lower, -5.56
- C=CC(=O)N1CCC[C@@H](n2nc(-c3ccc(Oc4ccccc4)cc3)c3c(N)ncnc32)C1 — lower, -8.95
- O=C(Nc1ccccc1C(=O)NC1CCCCNC1=O)c1cc2ccccc2s1 (stereo not given) — higher, -0.315
- COC(=O)N[C@H](C(=O)N1CCC[C@H]1c1ncc(-c2ccc(-c3ccc(-c4cnc([C@@H]5CCCN5C(=O)[C@@H](NC(=O)OC)C(C)C)[nH]4)cc3)cc2)[nH]1)C(C)C — lower, -5.73
- COc1cccc2c1[C@@H]1CN(CCCCn3c(=O)[nH]c4c(sc5ncc(-c6ccccc6)nc54)c3=O)C[C@@H]1CO2 [Fiduxosin hydrochloride] — lower, -6.17
- Cc1nc(C(=O)NCC(=O)O)c(O)c2ccc(Oc3ccccc3)cc12 — higher, 3.22
- CC(C)c1cc(C(=O)N2Cc3ccc(CN4CCN(C)CC4)cc3C2)c(O)cc1O — lower, -25.7
- C[C@@H](Oc1cc(-n2cnc3ccc(CN4CCN(C)CC4)cc32)sc1C(N)=O)c1ccccc1C(F)(F)F — lower, -14.7
- Nc1ncnc2c1ncn2[C@@H]1O[C@H](COP(=O)(O)OP(=O)(O)OP(=O)(O)OP(=O)(O)OC[C@@H]2O[C@H](n3cnc4c(N)ncnc43)C(O)[C@@H]2O)[C@H](O)C1O (stereo not given in full) [P1,P4-Di(adenosine-5')tetraphosphate triammonium] — higher, -0.947
- Nc1c(S(=O)(=O)O)cc(Nc2ccc(Nc3nc(Cl)nc(Nc4cccc(S(=O)(=O)O)c4)n3)c(S(=O)(=O)O)c2)c2c1C(=O)c1ccccc1C2=O [Reactive Blue 2] — higher, -0.98
- C[C@@H]1O[C@@H](O[C@H]2[C@H](Oc3cc(O)c(C(=O)CCc4ccc(O)cc4)c(O)c3)O[C@H](CO)[C@@H](O)[C@@H]2O)[C@H](O)[C@H](O)[C@H]1O [Naringin Dihydrochalcone] — higher, -0.984
- Cc1nc2c([nH]1)c(=O)n(C)c(=O)n2Cc1ccco1 [Furafylline] — higher, -0.322
- C=CC(=O)Nc1cccc(Nc2nc(Nc3ccc(OCCOC)cc3)ncc2F)c1 — lower, -15.3
- Cc1cnc(Nc2ccc(OCCN3CCCC3)cc2)nc1Nc1cccc(S(=O)(=O)NC(C)(C)C)c1 — lower, -12.3
- O=C(Nc1cccc(Nc2ncc(Br)c(NCCc3cnc[nH]3)n2)c1)N1CCCC1 — lower, -24.3
- O=C(NCCCNc1nc(Nc2cccc(NC(=O)N3CCCC3)c2)ncc1I)c1cccs1 — lower, -23.5
- NC[C@@H]1O[C@H](c2ccccc2)Cc2c1ccc(O)c2O — higher, -2.54
- CCCCCCCCCCCCc1ccc(S(=O)(=O)Nc2nncs2)cc1 — higher, 1.21

C[C@@H](N)[C@H]1CC[C@H](C(=O)Nc2ccncc2)CC1 was tested, and the total cell number was -1.42 and -2.14.
